Experimental data: PubChem BioAssay
Values without a mark were called inactive. How the calls were made is not given here.

target: Pantothenate synthetase (Mycobacterium tuberculosis (strain ATCC 25618 / H37Rv)) (UniProt P9WIL5); test: Coupled enzyme confirmation of inhibitors against recombinant Mtb PanC (AID 375); details: coupled enzyme assay; at 10 µM, hits give high values;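 further: 0% = full reaction with vehicle and 100% = no enzyme background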
Sequence (P9WIL5 whole entry, looked up): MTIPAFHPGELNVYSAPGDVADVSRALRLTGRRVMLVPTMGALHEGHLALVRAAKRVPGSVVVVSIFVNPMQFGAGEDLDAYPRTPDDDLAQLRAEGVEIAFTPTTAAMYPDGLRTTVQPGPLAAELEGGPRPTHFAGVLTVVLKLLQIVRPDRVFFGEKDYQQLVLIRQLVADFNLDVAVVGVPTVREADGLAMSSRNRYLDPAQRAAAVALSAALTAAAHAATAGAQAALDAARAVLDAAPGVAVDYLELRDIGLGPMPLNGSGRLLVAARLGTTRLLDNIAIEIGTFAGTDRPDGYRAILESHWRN

| Compound | inhibition |
| --- | --- |
| CC1CCN(CC(O)COC2CCC(C(C)(C)C)CC2)CC1 (stereo not given) | 0% |
| O=C(CCN1C(=O)C2C3C=CC(C3)C2C1=O)NC1CCCc2ccccc21 (stereo not given) | 1% |
| COC(=O)c1ccccc1NC(=O)CSc1nnnn1C1CCCCC1 | 6% |
| CCC(=O)N1CCN=C1SCc1ccc(Cl)cc1 | 0% |
| Cc1cc(C)c2c(n1)nn1c(N3CCN(c4cccc(Cl)c4)CC3)cc(C)nc21 | 5% |
| Cc1cc(=O)n(C)c(=O)n1CCCCCN1CCCC1 | 0% |
| Cc1nc2c(=O)oc3ccccc3c2n1-c1ccccc1 | 0% |
| O=C(NC1CCCc2ccccc21)C1CCN(c2nnc(-n3cccc3)s2)CC1 (stereo not given) | 0% |
| Cc1cc(C)n(C(=O)C23CC4CC(CC(C4)C2)C3)n1 | 0% |
| COc1ccccc1-n1c(C)nnc1SCC(N)=O | 0% |
| COC(=O)c1ccccc1S(=O)(=O)N(Cc1cc2cc3c(cc2[nH]c1=O)OCO3)C1CCCCC1 | 1% |
| NC(=O)CSc1nnc(-c2ccc(O)cc2)n1Cc1ccco1 | 0% |
| CC(C)OC(=O)C(C)(C)Oc1ccc(C(=O)c2ccc(Cl)cc2)cc1 | 0% |
| Cn1c(/C=N/n2cnnc2)nc2ccccc21 | 2% |
| Cc1onc(-c2ccccc2Cl)c1C(=O)N1CCc2ccccc21 | 0% |
| O=C(Nc1ccccc1)c1cccc(N2CCCC2=O)c1 | 6% |
| CCCn1c2ccccc2c2nnc(SCC(=O)OCC)nc21 | 6% |
| Cc1cccc(Cn2c(SCC(=O)Nc3ccccc3)nc3c2c(=O)[nH]c(=O)n3C)c1 | 3% |
| Cc1cc(-n2c(C)cc(C(=O)CSc3nc4ccccc4c(=O)n3Cc3ccco3)c2C)no1 | 0% |
| CC1=C(C(=O)OCCOC(C)C)C(c2cc3c(cc2Br)OCO3)C2=C(CCCC2=O)N1 (stereo not given) | 0% |

| Compound | inhibition |
| --- | --- |
| CCOC(=O)C1CSC(CC(=O)Nc2ccc(Cl)cc2)C(=O)N1 (stereo not given) | 0% |
| CCCC(=O)Nc1ccccc1NC(=O)CCC | 0% |
| Cc1c(C(=O)N2CCN(c3ccccc3)CC2)sc2ncnc(N3CCN(c4ccccc4)CC3)c12 | 0% |
| Cc1c(C(=O)NCc2cccnc2)oc2ccc(S(=O)(=O)N3CCCCC3)cc12 | 0% |
| c1ccc2[nH]c(-c3cscn3)nc2c1 | 0% |
| COc1ccc(CCN2C(=O)C3C4C=CC(C4)C3C2=O)cc1OC (stereo not given) | 0% |
| CCOc1ccc(-c2noc(-c3ccncc3)n2)cc1OCC | 4% |
| CCOC(=O)c1cc2c(=O)n3cccc(C)c3nc2n(Cc2ccco2)c1=NC(=O)c1cccnc1 | 0% |
| O=C(O)c1cc(=O)cc(C(=O)O)[nH]1 | 0% |
| Cc1ccc(C(=O)OCC(=O)c2ccc(Cl)s2)s1 | 4% |
| CN(C)c1ccnc(NCc2ccccc2)c1C#N | 0% |
| CC(NC(=O)c1ccc(F)cc1)C(c1cccs1)N1CCN(C)CC1 (stereo not given) | 3% |
| Cc1cc2oc(=O)cc(CN3CCN(Cc4ccc5c(c4)OCO5)CC3)c2cc1C | 0% |
| Nc1c(C(=O)NCCN2CCOCC2)c2nc3ccccc3nc2n1-c1ccc2c(c1)OCO2 | 1% |
| CCOc1ccc(C(=O)OCc2nnc(-c3cccs3)o2)cc1OC | 0% |
| O=C(NCc1ccc2c(c1)OCO2)c1ccc(NS(=O)(=O)c2ccc3c(c2)OCCO3)cc1 | 0% |
| CCCCC1C(=O)N(c2ccccc2)N(c2ccccc2)C1=O | 0% |
| COc1ccc(N2CCN(C(c3cccs3)C(C)NC(=O)c3ccco3)CC2)cc1 (stereo not given) | 0% |
| C=CCn1c(COc2ccccc2F)nnc1SCC(=O)N1CC(=O)Nc2ccccc21 | 1% |
| CC(=O)c1cc(Cl)ccc1OC(=O)c1ccco1 | 0% |
